Compounds with a hit are over-represented: about 2.4% of the library has one in this group of screens.
D2 ag-1: agonists of human D2 dopamine receptor; activation, % at 2 µM; P14416; HEK293 T-REx D2 cells, calcium flux agonist mode; AID 485358; 340,000 compounds, 0.53% hits;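 active = activation over 3 SD above normal in the single-dose calcium agonist read, cut at about 30% in these data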
Target sequence (P14416 whole entry, looked up): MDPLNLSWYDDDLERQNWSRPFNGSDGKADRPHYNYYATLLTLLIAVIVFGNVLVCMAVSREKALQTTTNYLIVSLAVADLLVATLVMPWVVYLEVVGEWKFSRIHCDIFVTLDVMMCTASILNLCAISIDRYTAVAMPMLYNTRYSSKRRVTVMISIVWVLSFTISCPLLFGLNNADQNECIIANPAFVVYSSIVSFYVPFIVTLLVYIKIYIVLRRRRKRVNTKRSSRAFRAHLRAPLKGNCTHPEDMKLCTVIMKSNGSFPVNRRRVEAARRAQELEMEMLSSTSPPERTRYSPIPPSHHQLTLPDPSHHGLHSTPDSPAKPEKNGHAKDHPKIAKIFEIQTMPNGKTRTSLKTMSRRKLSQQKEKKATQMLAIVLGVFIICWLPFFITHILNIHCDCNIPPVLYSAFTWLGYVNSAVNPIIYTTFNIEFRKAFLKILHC
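Agonism scored from kinetic calcium signal (1 read/sec, 180 s) following compound pin transfer, after a 10 s baseline. Cells: HEK293 Trex line expressing inducible D2 receptor coupled to calcium, dye-loaded after overnight culture at 30 C.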
D2 PAM-1: positive allosteric modulators of human D2 dopamine receptor; HEK293 T-REx D2, calcium flux, EC20 dopamine potentiation; AID 485347; P14416; 340,000 compounds, 0.34% hits; potentiation, % at 10 µM;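 active = potentiation over 3 SD above the plate norm, cut at about 30% in these data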
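Tetracycline-induced Hek293 Trex D2 cells, force-coupled to calcium, loaded with no-wash calcium dye. Compound added with 180 s kinetic read for agonism, then EC20 dopamine and a further 180 s read for potentiation.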
D2 antagonist: antagonists of human D2 dopamine receptor | HEK293 TREx D2 cells, calcium flux, dopamine EC80 | inhibition, % at 10 µM | 340,000 compounds, 2% hits; in the data active = inhibition above about 30%; inactive = below that, where a call was filed
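Antagonism is scored as inhibition of an EC80 dopamine-evoked calcium signal in a force-coupled, tetracycline-inducible HEK293 T-REx D2 line, with compound present 180 s before agonist.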
D2 ag-2: human D2 receptor agonism in beta-arrestin assay. 360,000 compounds, 0.084% hits. activation, % (concentration not given with the values). DiscoveRx PathHunter D2 beta-arrestin, luminescence, 90 min; 100% = 57 uM dopamine signal; in the data active = activation above about 40%; inconclusive = between about 15% and that limit
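DiscoveRx PathHunter D2 beta-arrestin cells (2,100/well) attached overnight, then compound-stimulated 90 min at 37 C in HBSS/10 mM HEPES/0.1% Tween-20 buffer; beta-galactosidase complementation read by luminescence after 1 h at ambient temperature. Dopamine 57 uM final (EC100) as control.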
D2 PAM-2: potentiates the human D2 dopamine receptor allosterically; P14416; DiscoveRx D2 beta-arrestin cells, luminescence, 90 min; 100% = 57 uM dopamine signal; potentiation, % (concentration not given with the values); 360,000 compounds, 0.23% hits; AID 624464; in the data active = potentiation above about 50%; inconclusive = mostly about 30% to 49%
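D2 cells co-treated with compound plus 50 nM dopamine (EC20) for 90 min at 37 deg C to detect potentiation. Beta-arrestin recruitment was read as enzyme-fragment luminescence after 1 h at ambient temperature. Full response was set by 57 uM dopamine.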
Numbers stand for hits.

How did N#Cc1c(-c2ccco2)cc(-c2ccccn2)nc1N do in these assays?
D2 ag-1: inactive; D2 PAM-1: 36; D2 antagonist: inactive; D2 ag-2: inactive; D2 PAM-2: inactive

Results for COc1ccc(-c2cc(C(F)(F)F)nc(SCCC(=O)Nc3ccc(NC(C)=O)cc3)n2)cc1 ?
D2 ag-1: inactive; D2 PAM-1: inactive

Results for CC(C)c1ccccc1OCCCN1CCCC1 ?
D2 ag-1: inactive; D2 PAM-1: inactive; D2 antagonist: 65; D2 ag-2: inactive; D2 PAM-2: inactive

What do the screens show for `CCc1ccccc1N(CC)C(=O)c1c(C)oc2ncnc(N3CCOCC3)c12`?
D2 ag-1: inactive

Results for Cc1coc2c1c(C)cc1oc(=O)c(CC(=O)NCC(=O)O)c(C)c12 ?
D2 ag-1: inactive; D2 PAM-1: inactive; D2 antagonist: inactive; D2 ag-2: inactive; D2 PAM-2: inactive

What do the screens show for `CCOC(=O)C1=C(c2ccccc2)NC(SCC(=O)Nc2ccc(C)cc2)=C(C#N)C1c1ccco1` (stereo not given)?
D2 ag-1: inactive; D2 PAM-1: inactive; D2 antagonist: 54.9; D2 ag-2: inactive; D2 PAM-2: inactive

What do the screens show for `CN1CCc2c(c3ccccc3n2Cc2ccccc2)C1`?
D2 ag-1: inactive; D2 PAM-1: inactive; D2 antagonist: 33; D2 ag-2: inactive; D2 PAM-2: inactive

How did O=C(CSc1ccccn1)Nc1cccc2ccccc12 do in these assays?
D2 ag-1: inactive; D2 PAM-1: 33.9; D2 antagonist: inactive; D2 ag-2: inactive; D2 PAM-2: inactive

How did CCCN(CCC)c1ccc(/C=C/c2ccc3cc(OCC)ccc3n2)cc1 do in these assays?
D2 ag-1: 38.1; D2 PAM-1: inactive; D2 antagonist: inactive; D2 ag-2: inactive; D2 PAM-2: inactive

How did CC(=O)OC(C)CS(=O)(=O)c1ccccc1 (stereo not given) do in these assays?
D2 ag-1: inactive; D2 PAM-1: inactive; D2 antagonist: 30.2; D2 ag-2: inactive; D2 PAM-2: inactive

What do the screens show for `Brc1ccc(C2=Nc3cccc4cccc(c34)N2)o1`?
D2 ag-1: inactive; D2 PAM-1: inactive; D2 antagonist: inactive; D2 ag-2: inconclusive; D2 PAM-2: 84

What do the screens show for `Oc1ccc[n+](CCCCC[n+]2cccc(O)c2)c1`?
D2 ag-1: inactive; D2 PAM-1: inactive; D2 antagonist: inactive; D2 ag-2: inactive; D2 PAM-2: inactive

How did CCOc1ccc(CNC(=O)c2ccc3c(c2)N(CC)CCS3)cc1 do in these assays?
D2 ag-1: inactive; D2 PAM-1: inactive; D2 antagonist: 60.9; D2 ag-2: inactive; D2 PAM-2: inactive

How did FC(F)(F)c1ccc(Cl)c(N/N=C/c2ccc(N3CCOCC3)s2)c1 do in these assays?
D2 ag-2: inconclusive; D2 PAM-2: 72

Results for OC1(c2ccc(Cl)cc2)CCN(Cc2cn[nH]c2-c2ccc(F)cc2)CC1 ?
D2 ag-1: inactive; D2 PAM-1: inactive; D2 antagonist: 56; D2 ag-2: inactive; D2 PAM-2: inactive

Results for O=[N+]([O-])c1ccc(C[n+]2ccc(Cc3ccccc3)cc2)cc1 ?
D2 ag-1: inactive; D2 PAM-1: inactive; D2 antagonist: inactive; D2 ag-2: inactive; D2 PAM-2: inactive

How did COc1ccc(S(=O)(=O)NC2CCN(Cc3ccccc3)CC2)cc1NC(C)=O do in these assays?
D2 ag-1: inactive; D2 PAM-1: inactive; D2 antagonist: inactive; D2 ag-2: inactive; D2 PAM-2: inactive

Results for COc1cccc(N2CCN(c3ccc4nnc(CCC(=O)N5CCC(C)CC5)n4n3)CC2)c1 ?
D2 ag-1: inactive; D2 PAM-1: inactive; D2 antagonist: inactive; D2 ag-2: inactive; D2 PAM-2: inactive

What do the screens show for `COC(=O)c1nnn(CC(=O)Nc2cc(F)ccc2F)c1C(=O)OC`?
D2 ag-1: inactive; D2 PAM-1: inactive

How did CCOC(=O)C1CCCN(Cc2ccc(OCC)cc2)C1 (stereo not given) do in these assays?
D2 ag-1: 42; D2 PAM-1: inactive; D2 antagonist: inactive; D2 ag-2: inactive; D2 PAM-2: inactive

How did O=C(COC(=O)c1cccnc1Cl)c1ccc(Cl)s1 do in these assays?
D2 ag-2: inactive; D2 PAM-2: inactive

Results for CCOc1ccc(CCNC(=O)c2ccc3c(c2)N(Cc2ccc(F)cc2)CCS3)cc1 ?
D2 PAM-1: inactive

What do the screens show for `CC(=O)Nc1ccc(NC(=O)CCc2c(C)nc3c(c(C)nn3-c3ccc(C)cc3)c2C)cc1`?
D2 ag-1: inactive; D2 PAM-1: inactive

How did CN1/C(=C\C(=O)c2cncc(Br)c2)C(C)(C)c2ccccc21 do in these assays?
D2 ag-1: inactive; D2 PAM-1: inactive; D2 antagonist: inactive; D2 ag-2: inactive; D2 PAM-2: inactive

Results for COc1ccc(Cl)cc1NC(=O)c1ccccc1C ?
D2 ag-1: inactive; D2 PAM-1: inactive; D2 antagonist: 32; D2 ag-2: inactive; D2 PAM-2: inactive

Results for N/C(=N\OC(=O)c1ccc(OCC(F)(F)F)nc1)c1ccc(Cl)cc1 ?
D2 ag-1: inactive; D2 PAM-1: inactive; D2 antagonist: 30; D2 ag-2: inconclusive; D2 PAM-2: 53

How did CCOC(=O)c1c(CN2CCCCC2)oc2ccc(O)cc12 do in these assays?
D2 ag-1: inactive; D2 PAM-1: inactive; D2 antagonist: inactive; D2 ag-2: inactive; D2 PAM-2: inactive

Results for COc1ccc2c(c1)c1c(c(=O)n(-c3ccccc3C)c(=O)n1CC(=O)Nc1c(C)cccc1C)n2C ?
D2 ag-1: inactive; D2 PAM-1: inactive

Results for CCCCn1c(=O)c(C(=O)OCC)c(O)c2ccccc21 ?
D2 ag-1: inactive; D2 PAM-1: inactive; D2 antagonist: 38; D2 ag-2: inactive; D2 PAM-2: inactive

What do the screens show for `CC(C)Sc1ncc(Cl)c(C(=O)N(Cc2ccc(N(C)C)cc2)C2CCS(=O)(=O)C2)n1` (stereo not given)?
D2 ag-1: inactive; D2 PAM-1: inactive

What do the screens show for `O=c1[nH]c(N/N=C/c2ccccc2Br)nnc1-c1ccccc1`?
D2 ag-1: inactive; D2 PAM-1: inactive; D2 antagonist: inactive; D2 ag-2: inactive; D2 PAM-2: inactive

Results for COc1ccc(C(CNC(=O)c2cccc(N(C)C)c2)N2CCCC2)cc1 (stereo not given) ?
D2 ag-1: inactive; D2 PAM-1: inactive; D2 antagonist: 47; D2 ag-2: inactive; D2 PAM-2: inactive

What do the screens show for `[N-]=C=C1C(=O)NC(=O)C([n+]2ccc(-c3ccncc3)cc2)C1c1ccccc1C(F)(F)F` (stereo not given)?
D2 ag-1: inactive; D2 PAM-1: inactive; D2 antagonist: 35; D2 ag-2: inactive; D2 PAM-2: inactive

How did CC(C)OCC(O)CN1CCC(Cc2ccccc2)CC1 (stereo not given) do in these assays?
D2 ag-1: inactive; D2 PAM-1: inactive; D2 antagonist: inactive; D2 ag-2: inactive; D2 PAM-2: inactive
